High-throughput results: PubChem BioAssay, National Center for Advancing Translational Sciences (NCATS)
Compounds with a hit are over-represented: about 21% of the library has one in this group of screens.
Pf growth 96h = P. falciparum growth inhibition at 96 hour, primary screen for plastid delayed-death inhibitors; Potency, µM (titrated, usually from 28.7 µM), for inactives: at the top dose activity change, negative = inhibition, hits mostly inhibitors; P. falciparum luciferase reporter growth, 96 h; 6.9% of 320,000 active; note: potency is the fitted concentration of half-maximal effect; % is set by controls: 0 for no effect and ±100 for the full control effect
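Parasite growth measured via integrated firefly luciferase reporter in P. falciparum. Infected erythrocytes at 2% hematocrit, 0.05% parasitemia final were treated 96 hours at 37 C under 5% CO2, and luminescence was read.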
Pf growth 48h = P. falciparum growth inhibition at 48 hours (one generation); P. falciparum luciferase growth in erythrocytes, 48 h; Potency, µM (top dose mostly 28.7 µM), without a hit: top-dose activity change, negative = inhibition, most hits filed as inhibitors; 5.9% of 310,000 active; AID 504832; note: potency is the fitted concentration of half-maximal effect; % is set by controls: 0 for no effect and ±100 for the full control effect
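Cell-based growth assay: transgenic P. falciparum expressing firefly luciferase, cultured in red cells within RPMI 1640 containing 0.5% w/v Albumax, 24 mM bicarbonate and gentamycin. A drop in luciferase activity indicates inhibition.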
NS1 function inh = inhibitors of influenza NS1 protein function | Potency, µM (highest dose often 46.1 µM), for the others: top-dose activity, positive = more growth | 0.4% of 270,000 active | AID 2326; calls by dose curve; note: potency is the fitted concentration of half-maximal effect; actives are rising curves; nearly all actives have a fitted effect of over 50% in size
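OD600 was taken as the measure of yeast growth restored by compound in an NS1-expressing S. cerevisiae strain. Cells had been washed out of glucose medium and diluted 1:100 into galactose -URA medium, pH 6.0.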
Shiga toxin inh = blocks Shiga toxin action in Vero cells. AID 2315. 9.2% of 290,000 active. Vero cells, Shiga toxin protein synthesis inhibition reporter. inhibition, % at 38.7 µM; in the data active = inhibition mostly above about 28%, no sharp cut-off; inactive = mostly below about 43%; note: 0% is about no effect
Giardia FBPA inh = Giardia lamblia aldolase inhibition | A8B2U2 | purified Giardia FBPA | Potency, µM (doses to about 59.6 µM), without a hit: top-dose activity, negative = inhibition, most hits filed as inhibitors | 0.71% of 290,000 active | AID 2451; note: potency is the fitted concentration of half-maximal effect; % is set by controls: 0 for no effect and ±100 for the full control effect; nearly all actives have a fitted effect of over 55% in size
Target sequence (A8B2U2 whole entry, looked up): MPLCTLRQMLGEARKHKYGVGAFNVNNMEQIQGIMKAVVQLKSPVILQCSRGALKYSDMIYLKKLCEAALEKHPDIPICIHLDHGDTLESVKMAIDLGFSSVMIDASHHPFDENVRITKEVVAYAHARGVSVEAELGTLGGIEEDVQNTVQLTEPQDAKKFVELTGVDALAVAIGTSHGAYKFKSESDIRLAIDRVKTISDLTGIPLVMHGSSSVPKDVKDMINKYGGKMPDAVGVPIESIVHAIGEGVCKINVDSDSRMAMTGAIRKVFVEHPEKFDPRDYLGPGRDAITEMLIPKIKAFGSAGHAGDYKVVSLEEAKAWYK
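Giardia FBPA (40 nM reagent) was preincubated 10 min at RT with compound (up to 57.5 uM final), then substrate plus GAPDH/TPI/NAD/arsenate coupling system with diaphorase/resazurin was added; resorufin fluorescence (525/598 nm) was read after 20 min.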
CHX counter = counter-screen hit for Shiga toxin inhibitors, cycloheximide | cell reporter, cycloheximide protein synthesis inhibition counterscreen | max response, % | 12% of 300,000 active | AID 2314; in the data active = max response mostly above about 13%, no sharp cut-off; inactive = mostly below about 14%; note: read at 38.3 µM for the half of the compounds with a filed dose; 0% is about no effect
An asterisk follows results filed as active; ? = inconclusive; · = not tested or not shown; [ ] = another dose, or the depositor's remark. Unless noted, calls come from the whole dose curve; as a rule, active = well fitted curve in the direction sought with a large enough effect; inconclusive = small, poorly fitted or top-dose-only effect, or another doubt; inactive = no such curve, though single readings can be large; an effect the other way counts as inactive or inconclusive.

SMILES	Pf growth 96h	Pf growth 48h	NS1 function inh	Shiga toxin inh	Giardia FBPA inh	CHX counter
COc1ccccc1OCC(=O)Nc1ccc2c(c1)OCCO2	15.5%	118.7%	-6.6%	77.5*	4.3%	30.2*
Cc1ccc2nc(SCCCCOc3ccccc3)[nH]c2c1	?	-15.9%	-43.8%	-13.2	-10.1%	-1.9
Nc1c(C(=O)c2cccs2)oc2ccccc12	39.4%	36.8%	-88.3%	98.8*	3.9%	26.4*
Oc1ccc(/C=C/c2ccc3ccccc3n2)cc1	?	195.9%	·	23.8	-19.3%	7.2
Cc1ccc(N2C(=O)N3[C@H](c4ccc(F)cc4)[C@@H]4C(=O)N(C5CCCCC5)C(=O)[C@@H]4[C@]3(Cc3ccccc3)C2=O)cc1	11.7µM*	0.0%	12.0%	-0.2	-3.2%	-1.5
CCOc1ccc(CN2CCN(S(=O)(=O)c3ccc(NC(C)=O)cc3)CC2)cc1OC	-17.1%	?	-10.3%	-20.7	?	-2.8
CC(=O)c1cnc2cc(-c3cccc(Br)c3)nn2c1C	?	129.9%	·	91.2*	2.6%	38.6*
CCOC(=O)/C(N=O)=C(\O)C1CCN(C(=O)OCC)CC1	13.1µM*	·	-3.4%	-8.7	2.6%	-2.7
O=C1CS/C(=N/N=C2C3CC4CC(C3)CC2C4)N1	13.1µM*	6.0%	7.9%	2.0	9.6%	2.1
CN(C)CCCN=Cc1c(-c2ccccc2)[nH]n(-c2nc3ccccc3s2)c1=O	?	12.8%	7.7%	37.5	-0.5%	-2.5
COc1ccc(C(C)NC(=O)CCc2ccccc2)cc1 (stereo not given)	2.5%	3.3%	-4.1%	-3.9	7.4%	1.0
Cc1ccccc1CNC(=O)Nc1cccs1	-17.0%	83.6%	6.6%	66.0*	0.8%	50.8*
O=C(c1ccco1)N1CCC2(CC1)CN(Cc1cc(C(F)(F)F)cc(C(F)(F)F)c1)C2	·	·	·	·	8.3%	·
COc1cc(OC)c(CN2CCC(CO)(CCOc3ccccc3)CC2)c(OC)c1	0.0%	?	9.6%	-6.9	4.1%	-7.8
O=C(NCCCn1ccnc1)c1cc(-c2ccc(Br)cc2)on1	4.4%	-16.5%	·	58.8	3.9%	28.5*
COc1ccccc1NC(=O)c1ccc(CN2CCOCC2)cc1	?	43.0%	-1.3%	13.2	-3.0%	9.9
O=C(NCCc1ccccc1)c1nc(-c2cccs2)no1	0.0%	27.1%	-51.3%	90.3*	-6.3%	44.6*
CC[C@H]1CC[C@H]2[C@@H]3CC=C4C[C@H](OC(C)=O)[C@@H](N)C[C@@]4(C)[C@H]3CC[C@@]12C	·	·	-10.0%	·	·	·
CCCC(=O)Nc1ccc2c(c1)nc1n2CCOC1	0.7%[5.75 µM]	11.4%	4.5%	27.1	7.4%	-1.5
CCCCCCC1CCC(C(=O)N2CCOCC2)CC1 (stereo not given)	82.8%	?	·	20.1	6.9%	0.2
Cc1c(C(=O)COC(C)(C)C)[nH]c2ccccc12	2.9%	1.5%	-53.0%	24.5	5.0%	20.3*
[O-][N+]1(CC[N+]2([O-])CCCCC2)CCCCC1	·	·	-3.5%	·	·	·
Oc1ccc(Br)cc1C=Nc1cccn2cc(-c3ccccc3)nc12	?	278.6%	·	80.9*	?	34.9*
CC(C)(C)NC(=O)c1ccc(C(=O)NC(C)(C)C)cc1	59.0%	10.8%	9.2%	1.7	1.9%	-1.9
Nc1ccc2nc(-c3cccs3)[nH]c2c1	-7.7%	-68.3%	2.9%	52.4*	-3.5%	19.5*
CCOC(=O)c1ccc(CC(=O)c2ccc(O)c(O)c2O)o1	30.2%	?	12.0%	-14.1	11.2µM*	1.2
O=C(O)c1ccccc1-c1ccc(C(F)(F)F)cc1	-5.1%	-14.2%	·	·	·	·
